# The supplement of paper PMC11732987, “Enantioselective OTUD7B fragment discovery through chemoproteomics screening and high-throughput optimisation” (Communications Chemistry, 2025)
# Values without a mark were called inactive.
# Columns and labels:
# Experiment in all cases: log2 ratio of Biotin-Ahx-Ub-VS probe labelling (fragment/DMSO); higher = less target engagement (more negative = stronger competition), active = hit call of the paper (q ≤ 0.05, log2 ratio ≤ -1)
# Conditions in all cases: compound concentration: 200 uM; treatment time: 3 h
# [1] = biological target: T1, OTUD6B (UniProt Q8N6M0)
# T1 sequence (whole entry): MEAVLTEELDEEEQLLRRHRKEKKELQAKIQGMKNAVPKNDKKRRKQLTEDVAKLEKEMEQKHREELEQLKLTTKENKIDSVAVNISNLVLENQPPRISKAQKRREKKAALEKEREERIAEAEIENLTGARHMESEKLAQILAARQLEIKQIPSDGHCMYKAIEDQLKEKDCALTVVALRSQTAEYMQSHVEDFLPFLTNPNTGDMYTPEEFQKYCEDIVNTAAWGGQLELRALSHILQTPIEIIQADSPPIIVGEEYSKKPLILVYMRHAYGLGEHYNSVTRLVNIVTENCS
# Method in brief: (§1)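 HEK293T lysate (495 µg per sample, in Tris/CHAPS/IGEPAL buffer with protease inhibitors) was exposed in triplicate for 3 h to fragment at 200 µM or to vehicle, then to Biotin-Ahx-Ub-VS at 0.5 µM final for 1 h. Labelled DUBs were enriched on NeutrAvidin, digested with LysC and trypsin, and analysed by diaPASEF LC-MS/MS. Spectronaut label-free quantities were normalised to the global median, and values are average log2 ratios of fragment over vehicle from an unpaired t-test. Only proteins with ≥2 unique peptides were used.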
# [2] = biological target: T2, OTUD7B (UniProt Q6GQQ9)
# T2 sequence (whole entry): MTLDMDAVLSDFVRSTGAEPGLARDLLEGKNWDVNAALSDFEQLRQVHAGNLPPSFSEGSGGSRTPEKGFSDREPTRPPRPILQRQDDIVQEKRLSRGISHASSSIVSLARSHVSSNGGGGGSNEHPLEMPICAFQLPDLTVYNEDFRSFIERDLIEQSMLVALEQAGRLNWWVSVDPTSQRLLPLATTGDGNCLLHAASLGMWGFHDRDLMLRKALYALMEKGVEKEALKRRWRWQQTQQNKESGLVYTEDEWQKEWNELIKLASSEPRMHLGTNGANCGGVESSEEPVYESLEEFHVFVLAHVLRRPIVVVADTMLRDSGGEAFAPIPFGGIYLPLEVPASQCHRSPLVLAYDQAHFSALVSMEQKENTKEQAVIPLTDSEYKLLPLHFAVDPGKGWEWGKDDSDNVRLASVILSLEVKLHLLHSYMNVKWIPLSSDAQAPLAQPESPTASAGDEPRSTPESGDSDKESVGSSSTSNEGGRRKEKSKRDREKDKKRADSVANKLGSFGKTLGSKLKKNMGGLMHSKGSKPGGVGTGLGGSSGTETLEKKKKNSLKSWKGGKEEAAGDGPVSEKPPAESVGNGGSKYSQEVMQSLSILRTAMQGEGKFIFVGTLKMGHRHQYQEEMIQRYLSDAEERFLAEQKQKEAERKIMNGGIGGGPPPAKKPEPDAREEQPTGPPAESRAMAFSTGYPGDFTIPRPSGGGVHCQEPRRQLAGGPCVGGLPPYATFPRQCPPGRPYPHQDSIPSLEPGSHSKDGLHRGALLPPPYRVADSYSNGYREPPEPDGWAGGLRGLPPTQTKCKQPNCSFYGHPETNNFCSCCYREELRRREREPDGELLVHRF
# Method in brief: as §1
# [3] = biological target: PRPF8 (UniProt Q6P2Q9)
# Method in brief: as §1
# [4] = biological target: T3, PSMD7 (UniProt P51665)
# T3 sequence (whole entry): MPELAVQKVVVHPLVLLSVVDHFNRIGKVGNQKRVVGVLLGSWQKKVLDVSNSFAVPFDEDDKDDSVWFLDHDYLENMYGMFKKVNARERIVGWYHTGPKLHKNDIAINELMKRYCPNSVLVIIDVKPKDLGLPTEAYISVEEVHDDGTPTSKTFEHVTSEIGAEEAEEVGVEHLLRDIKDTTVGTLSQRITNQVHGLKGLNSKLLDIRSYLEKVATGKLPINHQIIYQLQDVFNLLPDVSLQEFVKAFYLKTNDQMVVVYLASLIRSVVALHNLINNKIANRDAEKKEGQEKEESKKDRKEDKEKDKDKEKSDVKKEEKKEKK
# Method in brief: as §1
# [5] = biological target: UCHL1 (UniProt P09936)
# Chain of UCHL1 (P09936 whole entry, looked up): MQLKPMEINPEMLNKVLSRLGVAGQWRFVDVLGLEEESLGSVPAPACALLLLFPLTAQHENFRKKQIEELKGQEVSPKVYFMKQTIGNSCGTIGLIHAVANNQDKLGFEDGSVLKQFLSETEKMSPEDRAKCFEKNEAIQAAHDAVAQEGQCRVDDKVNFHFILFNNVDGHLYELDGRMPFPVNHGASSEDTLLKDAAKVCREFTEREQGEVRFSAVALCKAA
# Method in brief: as §1
# [6] = biological target: T4, UCHL3 (UniProt P15374)
# T4 sequence (whole entry): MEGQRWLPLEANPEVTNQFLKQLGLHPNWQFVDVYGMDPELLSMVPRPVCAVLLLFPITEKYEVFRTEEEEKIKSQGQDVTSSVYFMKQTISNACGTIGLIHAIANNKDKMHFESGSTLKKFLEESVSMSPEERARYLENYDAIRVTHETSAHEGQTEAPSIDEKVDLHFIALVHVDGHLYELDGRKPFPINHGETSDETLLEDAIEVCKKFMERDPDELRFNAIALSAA
# Method in brief: as §1
# [7] = biological target: T5, UCHL5 (UniProt Q9Y5K5)
# T5 sequence (whole entry): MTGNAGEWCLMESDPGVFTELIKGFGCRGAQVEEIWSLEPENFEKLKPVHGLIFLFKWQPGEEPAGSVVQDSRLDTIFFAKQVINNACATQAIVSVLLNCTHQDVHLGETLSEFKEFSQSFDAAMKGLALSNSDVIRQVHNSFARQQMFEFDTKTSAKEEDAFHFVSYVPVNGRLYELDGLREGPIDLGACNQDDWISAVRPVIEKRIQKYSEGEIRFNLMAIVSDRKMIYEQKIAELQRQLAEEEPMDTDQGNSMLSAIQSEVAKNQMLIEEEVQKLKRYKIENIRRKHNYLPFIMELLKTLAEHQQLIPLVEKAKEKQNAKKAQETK
# Method in brief: as §1
# [8] = biological target: USP10 (UniProt Q14694)
# Chain of USP10 (Q14694 whole entry): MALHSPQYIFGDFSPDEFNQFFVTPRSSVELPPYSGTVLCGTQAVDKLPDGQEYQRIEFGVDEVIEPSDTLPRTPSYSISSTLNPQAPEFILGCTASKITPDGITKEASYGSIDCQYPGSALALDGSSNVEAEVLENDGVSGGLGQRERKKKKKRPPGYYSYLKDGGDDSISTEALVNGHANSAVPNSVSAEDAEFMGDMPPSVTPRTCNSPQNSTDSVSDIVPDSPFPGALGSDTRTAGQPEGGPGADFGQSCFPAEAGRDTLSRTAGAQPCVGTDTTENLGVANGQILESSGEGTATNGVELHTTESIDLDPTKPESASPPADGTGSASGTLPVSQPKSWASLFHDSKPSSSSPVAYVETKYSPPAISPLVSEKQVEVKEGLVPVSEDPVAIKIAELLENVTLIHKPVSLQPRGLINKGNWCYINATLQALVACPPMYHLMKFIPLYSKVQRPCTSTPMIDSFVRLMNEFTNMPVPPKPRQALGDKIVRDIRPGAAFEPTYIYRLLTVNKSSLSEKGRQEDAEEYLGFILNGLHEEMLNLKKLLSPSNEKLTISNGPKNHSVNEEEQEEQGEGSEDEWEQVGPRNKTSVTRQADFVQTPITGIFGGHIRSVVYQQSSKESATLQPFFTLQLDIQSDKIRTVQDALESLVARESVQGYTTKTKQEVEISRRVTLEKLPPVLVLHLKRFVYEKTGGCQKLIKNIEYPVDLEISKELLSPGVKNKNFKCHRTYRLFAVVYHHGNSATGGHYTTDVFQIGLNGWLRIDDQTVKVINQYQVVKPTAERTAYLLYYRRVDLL
# Method in brief: as §1
# [9] = biological target: T6, USP15 (UniProt Q9Y4E8)
# T6 sequence (whole entry): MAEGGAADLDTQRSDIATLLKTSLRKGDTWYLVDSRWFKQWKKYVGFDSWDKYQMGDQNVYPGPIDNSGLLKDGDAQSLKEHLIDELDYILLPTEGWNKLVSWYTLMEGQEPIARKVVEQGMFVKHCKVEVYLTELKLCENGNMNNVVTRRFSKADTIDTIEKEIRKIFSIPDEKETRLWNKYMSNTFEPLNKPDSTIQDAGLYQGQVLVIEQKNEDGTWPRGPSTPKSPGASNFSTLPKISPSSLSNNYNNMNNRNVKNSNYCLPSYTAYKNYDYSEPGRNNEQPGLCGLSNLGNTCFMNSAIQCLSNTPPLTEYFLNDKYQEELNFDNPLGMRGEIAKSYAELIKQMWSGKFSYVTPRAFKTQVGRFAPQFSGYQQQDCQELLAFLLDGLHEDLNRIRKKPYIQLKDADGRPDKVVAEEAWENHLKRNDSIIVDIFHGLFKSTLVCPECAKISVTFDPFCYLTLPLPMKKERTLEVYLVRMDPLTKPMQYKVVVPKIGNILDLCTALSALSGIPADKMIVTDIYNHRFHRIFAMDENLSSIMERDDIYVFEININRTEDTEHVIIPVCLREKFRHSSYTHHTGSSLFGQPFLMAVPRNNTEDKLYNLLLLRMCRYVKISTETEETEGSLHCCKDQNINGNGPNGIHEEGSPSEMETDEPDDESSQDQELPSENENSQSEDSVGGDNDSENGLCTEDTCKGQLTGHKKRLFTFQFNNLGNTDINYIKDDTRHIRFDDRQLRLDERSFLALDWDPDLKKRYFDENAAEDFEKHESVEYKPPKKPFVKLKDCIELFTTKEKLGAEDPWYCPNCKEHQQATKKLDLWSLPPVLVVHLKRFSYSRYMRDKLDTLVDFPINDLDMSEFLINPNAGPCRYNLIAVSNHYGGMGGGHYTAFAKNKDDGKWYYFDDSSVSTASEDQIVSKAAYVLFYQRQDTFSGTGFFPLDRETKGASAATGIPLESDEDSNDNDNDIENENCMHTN
# Method in brief: as §1
# [10] = biological target: USP16 (UniProt Q9Y5T5)
# Chain of USP16 (Q9Y5T5 whole entry, looked up): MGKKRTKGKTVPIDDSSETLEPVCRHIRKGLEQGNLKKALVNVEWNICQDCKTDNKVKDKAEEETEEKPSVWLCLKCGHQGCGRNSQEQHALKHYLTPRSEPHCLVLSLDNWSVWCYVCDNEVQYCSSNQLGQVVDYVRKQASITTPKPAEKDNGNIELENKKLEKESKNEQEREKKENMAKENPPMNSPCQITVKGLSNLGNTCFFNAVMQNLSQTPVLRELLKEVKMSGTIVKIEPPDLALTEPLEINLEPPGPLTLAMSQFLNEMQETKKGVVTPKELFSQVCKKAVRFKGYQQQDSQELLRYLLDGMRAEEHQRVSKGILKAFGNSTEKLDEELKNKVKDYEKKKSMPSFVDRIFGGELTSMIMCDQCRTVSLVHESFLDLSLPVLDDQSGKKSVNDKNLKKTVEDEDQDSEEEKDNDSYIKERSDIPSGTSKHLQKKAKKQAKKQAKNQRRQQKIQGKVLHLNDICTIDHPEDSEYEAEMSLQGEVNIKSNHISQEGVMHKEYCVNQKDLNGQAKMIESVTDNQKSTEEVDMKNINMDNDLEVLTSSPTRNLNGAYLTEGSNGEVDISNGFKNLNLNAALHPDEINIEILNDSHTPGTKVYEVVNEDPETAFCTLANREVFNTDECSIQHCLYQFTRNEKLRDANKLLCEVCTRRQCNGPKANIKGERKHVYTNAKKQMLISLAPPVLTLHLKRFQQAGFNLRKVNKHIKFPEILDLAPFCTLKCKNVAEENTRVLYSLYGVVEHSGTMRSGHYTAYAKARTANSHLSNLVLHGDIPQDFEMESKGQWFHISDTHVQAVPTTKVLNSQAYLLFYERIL
# Method in brief: as §1
structure (smiles),measurement,setting,value
CN(CCc1ncc(Br)cn1)C(=O)CCl.Cl,log2 ratio of Biotin-Ahx-Ub-VS probe labelling,[1],-0.311
same,log2 ratio of Biotin-Ahx-Ub-VS probe labelling,[2],-1.39 (active)
same,log2 ratio of Biotin-Ahx-Ub-VS probe labelling,[3],-0.0479
same,log2 ratio of Biotin-Ahx-Ub-VS probe labelling,[4],-0.205
same,log2 ratio of Biotin-Ahx-Ub-VS probe labelling,[5],-1.55 (active)
same,log2 ratio of Biotin-Ahx-Ub-VS probe labelling,[6],0.504
same,log2 ratio of Biotin-Ahx-Ub-VS probe labelling,[7],-0.318
same,log2 ratio of Biotin-Ahx-Ub-VS probe labelling,[8],-0.276
same,log2 ratio of Biotin-Ahx-Ub-VS probe labelling,[9],-0.463
same,log2 ratio of Biotin-Ahx-Ub-VS probe labelling,[10],-0.32
